Compound activity (PubChem)
In the library only some 7.5% were active in any assay of this set; here they are far more common.
SMN2 splice enh = qHTS Assay for Enhancers of SMN2 Splice Variant Expression; AID 1458, 2008; HEK293 SMN2-luciferase splicing reporter, luminescence, 30-36 h; Potency, µM (titrated, usually from 46.1 µM), without a hit: top-dose activity change, positive = activation, most hits filed as activators; 210,000 compounds, 2.8% hits; note: % of control where 0% means no effect; nearly all actives have a fitted effect of over 55% in size
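qHTS luciferase splicing reporter: luminescence rises when SMN2 exon 7 is included in transfected HEK293 cells. Compound exposure lasted 30-36 h at 37C, with 4.5 mM final sodium butyrate as control, followed by a ONE-Glo read.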
Rab9 promoter act = qHTS Assay for Rab9 Promoter Activators | AID 485297, 2010 | Huh7 Rab9 promoter-luciferase reporter, luminescence, 24 h | 320,000 compounds, 2.8% hits | Potency, µM (titrated, usually from 9.22 µM), inactives show top-dose activation, negative = inhibition, most hits filed as activators; note: % of control where 0% means no effect; nearly all actives have a fitted effect of over 60% in size
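Cell-based reporter: Huh7 stable for Rab9 promoter-driven luciferase, plated in reduced-serum medium with 10% FBS at 1500 cells/well, compound-treated 24 h at 37 °C, luminescence read after 10 min reagent.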
FLuc counter = qHTS profiling assay for firefly luciferase inhibitor/activator using purifed enzyme and Km concentrations of substrates (counterscreen for miR-21 project); Luciferin 4-monooxygenase (Photinus pyralis), P08659; purified FLuc, Km substrates, luminescence inhibition; Potency, µM (doses to about 57.5 µM), inactives show top-dose activity change, negative = inhibition, most hits filed as inhibitors; 360,000 compounds, 6.9% hits; AID 588342, 2011;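 note: plate controls were vehicle for no effect and reference inhibitor for full effect; nearly all actives have a fitted effect of over 55% in size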
Target sequence (P08659 whole entry, looked up): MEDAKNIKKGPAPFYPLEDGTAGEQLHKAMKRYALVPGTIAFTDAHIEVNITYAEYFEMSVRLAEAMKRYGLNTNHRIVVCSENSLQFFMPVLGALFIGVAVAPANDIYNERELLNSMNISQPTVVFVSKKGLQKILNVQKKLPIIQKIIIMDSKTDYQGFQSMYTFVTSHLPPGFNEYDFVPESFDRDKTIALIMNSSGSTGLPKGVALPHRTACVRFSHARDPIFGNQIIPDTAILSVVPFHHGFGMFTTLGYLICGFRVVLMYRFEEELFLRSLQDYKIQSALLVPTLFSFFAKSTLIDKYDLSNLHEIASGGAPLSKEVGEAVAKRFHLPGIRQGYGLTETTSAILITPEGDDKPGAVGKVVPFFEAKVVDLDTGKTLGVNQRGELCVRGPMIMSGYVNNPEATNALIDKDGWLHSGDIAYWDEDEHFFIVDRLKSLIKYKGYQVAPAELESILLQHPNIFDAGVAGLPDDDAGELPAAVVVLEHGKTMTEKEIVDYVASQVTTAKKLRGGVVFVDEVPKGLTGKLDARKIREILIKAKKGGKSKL
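Purified P. pyralis luciferase (10nM final) with 10uM D-luciferin and 10uM ATP (Km levels) in 50mM Tris acetate pH 7.5, 10mM Mg acetate, 0.01% Tween-20, 0.05% BSA; qHTS 6-point titration, ~60 µM downward; luminescence read.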
KinaseGlo FLuc = Counterscreen for Luciferase (Kinase-Glo TM) Inhibition; 200,000 compounds, 0.28% hits; Kinase-Glo luciferase, ATP luminescence, 8 min; Potency, µM (series often up to 38.3 µM), inactives show top-dose activity change, negative = inhibition, most hits filed as inhibitors; AID 1379, 2008; note: % is set by controls: 0 for no effect and ±100 for the full control effect; nearly all actives have a fitted effect of over 60% in size
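Compound is pinned into ATP-containing buffer (10 uM ATP, imidazole pH 7.2, 7 mM MgCl2). Kinase-Glo luciferase reagent is then added. Light output is recorded following an 8-min room-temperature incubation.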
NPC1 prom act = qHTS Assay for NPC1 Promoter Activators. Potency, µM (highest dose often 9.22 µM), without a hit: at the top dose activation, usual class: activators. AID 485313, 2010. Huh7 NPC1 promoter luciferase reporter, 24 h. 320,000 compounds, 2.4% hits; note: % of control where 0% means no effect; nearly all actives have a fitted effect of over 60% in size
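Compounds in DMSO were transferred onto Huh7 NPC1-luciferase reporter cells pre-incubated 2 h; after 24 h at 37 °C, Amplite reagent was dispensed and luminescence recorded 10 min later.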
ELG1 genotox = qHTS screen for small molecules that induce genotoxicity in human embryonic kidney (HEK293T) cells expressing luciferase-tagged ELG1. HEK293T ELG1-luciferase reporter, luminescence, 16 h. Potency, µM (series often up to 46 µM), without a hit: top-dose activity change, positive = activation, hits mostly activators. 330,000 compounds, 1.3% hits; note: % of control where 0% means no effect; nearly all actives have a fitted effect of over 60% in size
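Step 1: seed 2,000 HEK293T ELG1-luciferase cells per well. Step 2: add compound or DMSO, incubate 16 hr at 37 °C. Step 3: ONE-Glo, 30 min at room temperature, read luminescence.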
Active calls of the source: *; ? = inconclusive; . = no result shown; [ ] = another dose, or the depositor's remark. Calls come from the whole dose curve; as a rule, active = well fitted curve in the direction sought with a large enough effect; inconclusive = small, poorly fitted or top-dose-only effect, or another doubt; inactive = no such curve, though single readings can be large; an effect the other way counts as inactive or inconclusive. Potency is the fitted concentration of half-maximal effect.

SMILES	SMN2 splice enh	Rab9 promoter act	FLuc counter	KinaseGlo FLuc	NPC1 prom act	ELG1 genotox
O=C(CSc1nc2ccc(Cl)cc2[nH]1)c1cccs1	.	27.8%	13.5µM*	.	12.4%	16.3%
O=C(COC(=O)c1ccccc1O)NCCC1=CCCCC1	8.9%	20.9%	?	0.9%	3.7%	8.7%
O=[N+]([O-])c1ccccc1-c1ccc(C(=S)N2CCCC2)o1	11.2µM*	2.82µM*	21.3µM*	-8.6%	?	-6.1%
CCC(C)(C)C1CCc2c(sc(NC(=O)c3ccccc3C(=O)O)c2C#N)C1 (stereo not given)	.	1.0%	10.7µM*	.	-2.6%	-7.5%
O=[N+]([O-])c1ccccc1S(=O)(=O)Nc1nc2ccccc2s1	.	8.1%	-12.1%	.	3.4%	0.3%
O=C(Nc1ccc(NC(=O)C2CC2)cc1)c1ccco1	.	1.78µM*	19µM*	.	3.16µM*	13µM*
CCOC(=O)C1CCN(C(=O)c2cc(COc3ccc(OC)c4ccccc34)on2)CC1	.	3.55µM*	15.1µM*	.	?	?
O=C(Cc1ccc(F)cc1)Nc1nnc2n1CCS2	.	.	0.7%	.	.	.
O=C(O)/C(=C\c1ccc(Br)cc1)c1ccc(S(=O)(=O)N2CCCCC2)s1	-16.1%	-3.1%	6.5%	5.0%	0.2%	0.9%
COc1ccc(NC(=O)c2ccc3ncsc3c2)cc1	.	1.41µM*	8.49µM*	.	3.16µM*	?
COc1cccc(C(=O)Nc2sc3c(c2C#N)CCN(C(C)=O)C3)c1	-26.5%	0.2%	15.1µM*	2.5%	-27.4%	?
CN(CC(=O)Nc1ccc(F)cc1)CC(=O)NC1CCCCC1	.	-0.4%	.	.	3.5%	-0.5%
S=C(Nc1ccccn1)c1ccccn1	20µM*	2.51µM*	7.57µM*	-21.4%	2.82µM*	12.6µM*
CN(C)S(=O)(=O)c1ccc(C(=O)Nc2nc3ccccc3[nH]2)cc1	11.2µM*	?	?	-1.5%	?	?
Cc1cc(C)c(C)c(OCCCCN2CCCCC2)c1	.	-2.4%	-5.3%	.	0.2%	-2.6%
O=C1/C(=C/c2ccc3c(c2)OCO3)Oc2cc(OCC(=O)N3CCC[C@H]3C(=O)O)ccc21	.	-0.9%	0.536µM*	.	2.3%	-2.3%
O=C(CCSc1ccccn1)Nc1ccc(Br)cc1	14.1µM*	3.55µM*	12µM*	-0.1%	?	?
COc1ccc(-c2csc(-c3cccs3)n2)c(OC)c1	11.2µM*	1.26µM*	3.38µM*	-8.3%	?	2.06µM*
COCC(=O)Nc1nnc(-c2ccc(C(C)(C)C)cc2)s1	8.91µM*	0.562µM*	1.9µM*	0.8%	1.12µM*	3.66µM*
CCC(=O)Nc1cccc(NC(=S)NC(=O)c2ccc(Cl)cc2Cl)c1	27.0%	?	?	-3.4%	?	9.0%
CCc1c(C)nc2[nH]nc(-c3ccccc3)n2c1=O	.	8.7%	21.3µM*	.	13.8%	?
O=C(Nc1ccc(NC(=O)c2ccco2)nc1)c1ccccn1	14.1µM*	0.708µM*	6.01µM*	10µM*	0.447µM*	?
C=CCn1c(O)c(N=NC(=O)OC(C)(C)C)c2ccccc21	14.0%	-3.7%	16.9µM*	-0.9%	-2.2%	1.9%
Cc1ccccc1NC(=O)c1c(NC(=O)c2ccco2)sc2c1CCC(C(C)(C)C)C2 (stereo not given)	0.6%	.	4.1%	.	.	.
COC(=O)c1cc(S(=O)(=O)NC2CCCCC2)cn1C	.	-5.4%	-0.3%	.	3.4%	-1.1%
SMILES	SMN2 splice enh	Rab9 promoter act	FLuc counter	KinaseGlo FLuc	NPC1 prom act	ELG1 genotox
COc1ccc(N2CC(NC(=O)C3CC3)CC2=O)cc1OC (stereo not given)	.	.	0.2%	.	.	.
Cc1cccc(C)c1NC(=O)c1csc2c1CCCC2	-4.1%	.	-2.8%	.	.	.
Cc1cccc(C)c1OCc1cc(C(=O)N(Cc2nccn2C)C(C)C)no1	.	4.5%	-7.6%	.	5.6%	-8.7%
CCOC(=O)/C=C(\C)Sc1cc(O)c2ccccc2c1O	.	-32.2%	9.53µM*	.	-2.4%	-11.7%
Cc1cccc(-n2ncc3c(NCc4ccccc4)ncnc32)c1	10µM*	-3.9%	-17.4%	-2.6%	-16.4%	18.4µM*
CC1CCc2sc(C(=O)NCC(C)(C)N3CCOCC3)cc2C1 (stereo not given)	.	1.3%	-7.9%	.	-2.7%	-0.4%
CN(Cc1nc(-c2ccccn2)no1)S(=O)(=O)c1ccc(Br)cc1	-19.0%	-2.2%	-0.7%	-0.3%	-0.9%	6.0%
COC(=O)c1ccccc1NC(=O)C1CCN(C(=O)N2CC(C)Oc3ccccc32)CC1 (stereo not given)	.	.	4.78µM*	.	.	.
Cc1ccnc(NC(=O)COc2ccc3oc4c(c3c2)CCCC4)c1	-20.5%	4.5%	4.26µM*	3.6%	17.4%	?
CC(C)/C=C1\CC/C(=C\c2cccnc2)C1=O	-34.2%	1.0%	16.9µM*	-2.3%	2.6%	2.4%
Nc1nc(Nc2cccc(C(F)(F)F)c2)sc1C(=O)c1ccccc1	.	.	-0.6%	.	.	.
CCNc1nc(-c2ccc(Cl)cc2)cs1	27.3%	2.24µM*	3.38µM*	-14.1%	3.55µM*	?
O=C(NC1CC1)c1cc2cc3ccccc3nc2s1	.	3.55µM*	10.7µM*	.	2.24µM*	?
CC1=NN(c2ccccc2C(=O)O)C(=O)C1N=Nc1ccccc1 (stereo not given)	.	20.7%	15.1µM*	.	19.9%	-11.0%
Cc1ccsc1C(=O)Nc1nc2ccccc2[nH]1	.	0.355µM*	1.69µM*	.	0.631µM*	1.16µM*
O=c1cc(-c2ccccc2)nc2cc(-c3ccco3)[nH]n12	.	?	3.38µM*	.	21.7%	16.4%
Cc1ccc(C)c(CN2C(=O)c3ccccc3Sc3ccc(C(=O)NCc4ccco4)cc32)c1	.	.	-3.2%	.	.	.
